# Reference: the supplement of paper PMC8728848
# This excerpt belongs to a sample that is enriched for the strongest signals.
# B1: rEtpA (Escherichia coli) (protein)
# chain: MNRIYKLKFDKRRNELVVVSEITTGVGNAKATGSVEGEKSPRRGVRAMALSLLSGMMIMAHPAMSANLPTGGQIVAGSGSIQTPSGNQMNIHQNSQNMVANWNSFDIGKGNTVQFDQPSSSAVALNRVVGGGESQIMGNLKANGQVFLVNPNGVLFGEGASVSTSGFVASTRDIKNDDFMNRRYTFSGGQKAGAAIVNQGELTTNAGGYIVLAADRVSNSGTIRTPGGKTVLAASERITLQLDNGGLMSVQVTGDVVNALVENRGLVSARDGQVYLTALGRGMLMNTVLNVSGVVEASGMHRQDGNIVLDGGDSGVVHLSGTLQADNASGQGGKVVVQGKNILLDKGSNITATGGQGGGEVYVGGGWQGKDSNIRNADKVVMQGGARIDVSATQQGNGGTAVLWSDSYTNFHGQISAKGGETGGNGGRVETSSHGNLQAFGTVSASAKKGKAGNWLLDSADITIVNGSNVSKTETTQSPPHTQFAPTAAGSAVSNTSINNRLNNGTSVTILTHRTRTGTAQGGNITVNAAINKSNGSDVNLTLQAGGNITVNNSITSTEGKLNVNLSGARTSNGSITISNNANITTNGGDITVGTTNTSNRVNISINNTTLNASNGNIQLTGTGTDSGILFAGNNRLTASNIALTGNSTSGNAINLTGTATLNATNNITLTGSSTSGNAINLKGNNTLTASNITLTGESTSGNAINLTDTTGTTTLNATNNITMQGTRVQIKHSNITAGNFALNATVAGSEISNTTLTATNNINLAAKTNSASSGVYLKDARITSTNGSITANGTATANGKATHLDGNVTLNASNGRIKLTGNGHGSASGILFAGNNRLTASNIALTGNSTSGNAINLTGTATLNATNDITLTGSSTSGNAINLTGTATLNATNNITLTGSSTSGNAINLKGNNTLTASNITLTGESTSGNAINLTDTTGTTTLNATNNITMQGTRVQIKHSNITAGNFALNATVAGSEISNTTLTATNNINLAAKTNSASSGVYLKDARITSTNGSITANGTATANGKATHLDGNVTLNASNGRIKLTGNGHGSASGILFAGNNRLTASNIALTGNSTSGNAINLTGTATLNATNDITLTGSSTSGNAINLTGTATLNATNNITLTGSSTSGNAINLKGNNTLTASNITLTGESTSGNAINLTDTTGTTTLNATNNITMQGTRVQIKHSNITAGNFALNATVAGSEISNTTLTATNNINLAAKTNSASSGVYLKDARITSTNGSITANGTATANGKATHLDGNVTLNASNGRIKLTGNGHGSASGILFAGNNRLTASNIALTGNSTSGNAINLTGTATLNATNDITLTGSSTSGNAINLTGTATLNATNNITLTGSSTSGNAINLKGNNTLTASNITLTGESTSGNAINLTDTTGTTTLNATNNITMQGTRVQIKHSNITAGNFALNATVAGSEISNTTLTATNNINLAAKTNSASSGVYLKDARITSTNGSITTNGTATANGKATHLDGNVTLNASNGRIKLTGNGHGSASGILFAGNNRLTASNIALTGNSTSGNAINLTGTATLNATNDITLTGSSTSGNAINLTGTATLNATNNITLTGSSTSGNAINLKGNNTLTASNITLTGESTSGNAINLTDTTGTTTLNATNNITMQGTRVQIKHSNITAGNFALNATVAGSEISNTTLTATNNINLAAKTNSASSGVYLKDARITSTNGSITANGTAPANDNATYLDGNVTLNASNGSIKLTGNGNGSTSGILFAGNNTLTASNITLTGNSEVYWQKLGPEQKLISEEDLNSAVDHHHHHH
# Key:
# Test in all cases: glycan array binding signal (z-score within array); higher = stronger binding
# Settings in all cases: glycan notation: IUPAC condensed, linker removed
# [1] = molecular target: Fuc(a1-2)Gal(b1-3)GlcNAc(b1-3)[Gal(b1-4)GlcNAc(b1-6)]Gal(b1-4)Glc
# In short: (§1)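 Glycan array binding is given as a within-array Z-score, which can be read as non-binding when negative. The arrays, 3228 of them, came from the Consortium for Functional Glycomics database and were retained only where the protein sequence was available. Z-scores were averaged across arrays of the same protein sequence at different concentrations or buffers and across linkers.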
# [2] = molecular target: Fuc(a1-2)Gal(b1-4)[Fuc(a1-3)]GlcNAc(b1-2)[Fuc(a1-2)Gal(b1-4)[Fuc(a1-3)]GlcNAc(b1-4)]Man(a1-3)[Fuc(a1-2)Gal(b1-4)[Fuc(a1-3)]GlcNAc(b1-2)Man(a1-6)]Man(b1-4)GlcNAc(b1-4)GlcNAc
# In short: as §1
# [3] = molecular target: Fuc(a1-2)[Gal(a1-3)]Gal(b1-3)GalNAc
# In short: as §1
# [4] = molecular target: Fuc(a1-2)[Gal(a1-3)]Gal(b1-3)GalNAc(b1-3)Gal(a1-4)Gal(b1-4)Glc
# In short: as §1
# [5] = molecular target: Fuc(a1-2)[GalNAc(a1-3)]Gal(b1-3)GlcNAc(b1-2)Man(a1-3)[Fuc(a1-2)[GalNAc(a1-3)]Gal(b1-3)GlcNAc(b1-2)Man(a1-6)]Man(b1-4)GlcNAc(b1-4)GlcNAc
# In short: as §1
# [6] = molecular target: Fuc(a1-2)[GalNAc(a1-3)]Gal(b1-4)GlcNAc(b1-2)Man(a1-3)[Fuc(a1-2)[GalNAc(a1-3)]Gal(b1-4)GlcNAc(b1-2)Man(a1-6)]Man(b1-4)GlcNAc(b1-4)GlcNAc
# In short: as §1
# [7] = molecular target: Fuc(a1-3)[Gal(b1-4)]GlcNAc(b1-3)GalNAc
# In short: as §1
# [8] = molecular target: Fuc(a1-3)[Gal(b1-4)]GlcNAc(b1-6)GalNAc
# In short: as §1
# [9] = molecular target: Fuc(a1-3)[Gal3S(b1-4)]GlcNAc
# In short: as §1
# Fuc(a1-4)GlcNAc = molecular target: Fuc(a1-4)GlcNAc
# In short: as §1
# Gal(a1-2)Gal = molecular target: Gal(a1-2)Gal
# In short: as §1
# Gal(a1-3)Gal = molecular target: Gal(a1-3)Gal
# In short: as §1
# Gal(a1-3)Gal(b1-3)GlcNAc = molecular target: Gal(a1-3)Gal(b1-3)GlcNAc
# In short: as §1
# [10] = molecular target: Gal(a1-3)Gal(b1-3)GlcNAc(b1-2)Man(a1-3)[Gal(a1-3)Gal(b1-3)GlcNAc(b1-2)Man(a1-6)]Man(b1-4)GlcNAc(b1-4)GlcNAc
# In short: as §1
# Gal(a1-3)Gal(b1-4)Glc = molecular target: Gal(a1-3)Gal(b1-4)Glc
# In short: as §1
# [11] = molecular target: Gal(b1-3)GalNAc(b1-4)Gal(b1-4)Glc
# In short: as §1
# [12] = molecular target: Gal(b1-3)GlcNAc(b1-3)Gal(b1-4)GlcNAc
# In short: as §1
# [13] = molecular target: Gal(b1-4)GlcNAc(b1-2)Man(a1-3)[GlcNAc(b1-2)Man(a1-6)]Man(b1-4)GlcNAc(b1-4)GlcNAc
# In short: as §1
# [14] = molecular target: Gal(b1-4)GlcNAc(b1-2)Man(a1-3)[GlcNAc(b1-4)][Gal(b1-4)GlcNAc(b1-2)Man(a1-6)]Man(b1-4)GlcNAc(b1-4)GlcNAc
# In short: as §1
# [15] = molecular target: Gal(b1-4)GlcNAc(b1-2)Man(a1-6)Man(b1-4)GlcNAc(b1-4)GlcNAc
# In short: as §1
# [16] = molecular target: Gal(b1-4)GlcNAc(b1-2)Man(a1-6)[Man(a1-3)]Man(b1-4)GlcNAc(b1-4)GlcNAc
# In short: as §1
# [17] = molecular target: Gal(b1-4)GlcNAc(b1-2)[Gal(b1-4)GlcNAc(b1-6)]Man(a1-6)[GlcNAc(b1-4)][Gal(b1-4)GlcNAc(b1-2)Man(a1-3)]Man(b1-4)GlcNAc(b1-4)GlcNAc
# In short: as §1
# [18] = molecular target: Gal(b1-4)GlcNAc(b1-3)Gal(b1-4)GlcNAc(b1-2)[Gal(b1-4)GlcNAc(b1-3)Gal(b1-4)GlcNAc(b1-6)]Man(a1-6)[Gal(b1-4)GlcNAc(b1-3)Gal(b1-4)GlcNAc(b1-2)Man(a1-3)]Man(b1-4)GlcNAc(b1-4)GlcNAc
# In short: as §1
# [19] = molecular target: Gal(b1-4)GlcNAc(b1-3)Gal(b1-4)GlcNAc(b1-2)[Gal(b1-4)GlcNAc(b1-3)Gal(b1-4)GlcNAc(b1-6)]Man(a1-6)[Gal(b1-4)GlcNAc(b1-3)Gal(b1-4)GlcNAc(b1-2)Man(a1-3)]Man(b1-4)GlcNAc(b1-4)[Fuc(a1-6)]GlcNAc
# In short: as §1
# [20] = molecular target: Gal(b1-4)GlcNAc(b1-3)Gal(b1-4)GlcNAc(b1-3)Gal(b1-4)GlcNAc(b1-3)Gal(b1-4)GlcNAc(b1-3)Gal(b1-4)GlcNAc(b1-2)[Gal(b1-4)GlcNAc(b1-3)Gal(b1-4)GlcNAc(b1-3)Gal(b1-4)GlcNAc(b1-3)Gal(b1-4)GlcNAc(b1-3)Gal(b1-4)GlcNAc(b1-6)]Man(a1-6)[Gal(b1-4)GlcNAc(b1-3)Gal(b1-4)GlcNAc(b1-3)Gal(b1-4)GlcNAc(b1-3)Gal(b1-4)GlcNAc(b1-3)Gal(b1-4)GlcNAc(b1-2)Man(a1-3)]Man(b1-4)GlcNAc(b1-4)[Fuc(a1-6)]GlcNAc
# In short: as §1
# [21] = molecular target: Gal3S(b1-4)[Fuc(a1-3)]GlcNAc
# In short: as §1
binder,measurement,setting,value
B1,glycan array binding signal (z-score),[1],-0.058
same,glycan array binding signal (z-score),[2],-0.225
same,glycan array binding signal (z-score),[3],0.413
same,glycan array binding signal (z-score),[4],-0.241
same,glycan array binding signal (z-score),[5],-0.328
same,glycan array binding signal (z-score),[6],-0.09
same,glycan array binding signal (z-score),[7],-0.358
same,glycan array binding signal (z-score),[8],-0.192
same,glycan array binding signal (z-score),[9],-0.102
same,glycan array binding signal (z-score),Fuc(a1-4)GlcNAc,2.8
same,glycan array binding signal (z-score),Gal(a1-2)Gal,0.054
same,glycan array binding signal (z-score),Gal(a1-3)Gal,2.11
same,glycan array binding signal (z-score),Gal(a1-3)Gal(b1-3)GlcNAc,1.87
same,glycan array binding signal (z-score),[10],0.182
same,glycan array binding signal (z-score),Gal(a1-3)Gal(b1-4)Glc,-0.179
same,glycan array binding signal (z-score),[11],-0.272
same,glycan array binding signal (z-score),[12],-0.457
same,glycan array binding signal (z-score),[13],-0.408
same,glycan array binding signal (z-score),[14],-0.274
same,glycan array binding signal (z-score),[15],-0.376
same,glycan array binding signal (z-score),[16],0.021
same,glycan array binding signal (z-score),[17],-0.309
same,glycan array binding signal (z-score),[18],-0.106
same,glycan array binding signal (z-score),[19],-0.356
same,glycan array binding signal (z-score),[20],-0.351
same,glycan array binding signal (z-score),[21],-0.202
